Experimental data from PubChem BioAssay AID585 (National Center for Advancing Translational Sciences (NCATS), 2007).
Among all 71,000 compounds or so, about 1,300 (1.8%) were called active. What follows is part of a selection rich in actives, with near analogues and random picks from the rest. Entries that show only a call come without a potency. Unmarked numbers belong to inactive results. The call rests on the fitted dose curve.
Potency means the concentration at half of the fitted maximal effect.

The molecules below were run against Beta-lactamase (Escherichia coli (strain K12)) (UniProt P00811) (assay: Promiscuous and Specific Inhibitors of AmpC Beta-Lactamase (assay without detergent)). Details: AmpC nitrocefin hydrolysis, absorbance 480 nm, no detergent; series mostly up to 28.7 µM.
Sequence of Beta-lactamase (Escherichia coli (strain K12)) (P00811 whole entry, looked up): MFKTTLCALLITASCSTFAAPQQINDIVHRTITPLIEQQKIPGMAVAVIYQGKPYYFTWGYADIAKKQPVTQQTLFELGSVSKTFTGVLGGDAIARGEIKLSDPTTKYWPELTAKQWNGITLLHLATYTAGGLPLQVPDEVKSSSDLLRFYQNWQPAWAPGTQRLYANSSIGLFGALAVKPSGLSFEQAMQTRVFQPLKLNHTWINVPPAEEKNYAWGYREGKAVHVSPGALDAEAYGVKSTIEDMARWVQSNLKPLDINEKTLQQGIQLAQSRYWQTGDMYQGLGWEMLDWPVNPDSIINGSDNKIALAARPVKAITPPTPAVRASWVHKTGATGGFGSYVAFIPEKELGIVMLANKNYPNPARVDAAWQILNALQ
Procedure: NIH Molecular Libraries Screening Centers Network [MLSCN]
NIH Chemical Genomics Center [NCGC]
PI Name: Shoichet, Brian K.
This aggregation profiling approach exploits the sensitivity of aggregate formation to detergent. Inhibition of b-lactamase is measured in the presence and absence of 0.01% Triton X-100. See Pubchem assay "Promiscuous and Specific Inhibitors of AmpC Beta-Lactamase (assay with detergent)" for related screen. Compounds that inhibit only in the absence of detergent are considered likely promiscuous aggregators.
A screen of 1,030 compounds was performed in Brian Shoichet's lab in 96-well format. AmpC activity was measured by following the absorbance at 480 nm. Nitrocefin is a chromogenic substrate: while nitrocefin is yellow (lmax 390 nm), the product of its hydrolysis is red (lmax 486 nm, 17,000 M-1). AmpC beta lactamase was provided by Brian Shoichet and Brian Feng, UCSF.
NCGC Assay Protocol Summary:
20 mM phosphate buffer, pH 7.0
Triton X-100: No Detergent screen: 0.0001%, Detergent screen: 0.01%.
Buffer in columns 3 and 4 as negative control (no enzyme).
5.3 nM AmpC in columns 1, 2, 5-48. Titration of UCSF compound 9 control (from 10 mM, then 1:2) pin-transferred to column 2. Column 1 is neutral (100% activity).
Six uL of reagents were dispensed to 1536-well Greiner black clear bottom plates. Compounds and controls (23 nL) were transferred via Kalypsys PinTool. The plates were incubated for 15 min at room temperature, and then 2 uL of 800 uM solution of nitrocefin was added to start the reaction. The plates were immediately transferred to and read every 20 seconds for 4 min on ViewLux (Perkin-Elmer) High-throughput CCD imager using 480 nm absorbance protocol. During dispense, reagent bottles were kept submerged into 4 deg C water bath.
Keywords: NIH Roadmap, MLSCN, MLI, MLSMR, qHTS, NCGC, AmpC Beta-Lactamase, Aggregation.
With `COc1ccc(-c2nc(CS(=O)CC(=O)N3CCC4(CC3)OCCO4)c(C)o2)cc1` (stereo unspecified) the Potency was “inactive”.
With `CC(C)[C@H](CO)Nc1nc(Nc2cc(N)cc(Cl)c2)c2ncn(C(C)C)c2n1` the Potency was “inactive”.
For `O=c1nc2s/c(=C\c3ccco3)c(=O)n2nc1Cc1ccccc1`, the Potency was “inactive”.
For `CC(=O)OC(C(=O)NCCc1ccccc1)c1cccnc1` (stereo unspecified), the Potency was “inactive”.
For `O=C(NCc1ccccn1)c1cc2ccccc2oc1=O`, the Potency was “inactive”.
`CC(C)(Cc1c[nH]c2ccc(Cl)cc12)NCCOc1ccccc1OCC1CC1` was tested, and the Potency was 20 µM [single pt active] (active).
`CCOC(=O)c1sc(=S)n(-c2cccc(OC)c2)c1N` was tested, and the Potency was “inactive”.
With `O=C(NC1CCCCC1)C1CCCN(S(=O)(=O)c2cccs2)C1` (stereo unspecified) the Potency was “inactive”.
With `CCc1nnc(NC(=O)CSc2nnc(Cc3ccccc3)n2-c2ccc(OC)cc2)s1` the Potency was “inactive”.
With `Cc1ccc2nc(NC(=O)C3CCN(S(=O)(=O)c4ccc5c(c4)oc(=O)n5C)CC3)sc2c1` the Potency was 3.98 µM [single pt active] (active).
In the case of `O=C(c1csnn1)N1CCC[C@@]2(CCN(c3cccc(-c4ccccc4)c3)C2)C1`, the Potency is reported as “inactive”.
`O=C(CN1C(=O)C2C3C=CC(C3)C2C1=O)NCCc1ccccc1Cl` (stereo unspecified) was tested, and the Potency was “inactive”.
With `O=C(c1ccco1)N1CCN(C(=O)C2c3ccccc3Oc3ccccc32)CC1` the Potency was “inactive”.
In the case of `Cc1ccc(C2CC(c3cccc(Br)c3)n3nc(N)nc3N2)cc1` (stereo unspecified), the Potency is reported as “inactive”.
For `CCn1cc(C(=O)NCC2CCCO2)c(=O)c2cc(S(=O)(=O)N3CCCCC3)ccc21` (stereo unspecified), the Potency was “inactive”.
For `CC[N+](C)(CC)CCC[n+]1c(-c2ccccc2)c2cc(N)ccc2c2ccc(N)cc21`, the Potency was “inactive”.
For `O=C(NCc1ccc2c(c1)OCO2)C1CCCN(S(=O)(=O)c2cccs2)C1` (stereo unspecified), the Potency was 3.98 µM [single pt active] (active).
With `CCCN1CCN(CCCNC(=O)CN2C(=O)COc3ccccc32)CC1` the Potency was “inactive”.
With `CN(c1ccccc1)c1ccc(/C=c2\s/c(=C(/C#N)C(=O)C(C)(C)C)n(Cc3ccco3)c2=O)cc1` the Potency was 10 µM (active).
`CC(C)NC(=O)N1CC[C@@]2(CCCN(C(=O)c3cccn3C)C2)C1` was tested, and the Potency was “inactive”.
With `CN1CCN(CCCNC(=O)c2cc3c(=O)oc4ccccc4c3s2)CC1` the Potency was “inactive”.
In the case of `N#CCCN1CCN(S(=O)(=O)c2ccc(S(=O)(=O)NC3CCCCC3)cc2)CC1`, the Potency is reported as “inactive”.
For `COC(=O)c1c(NC(=O)CSc2nc3c(c(=O)n(C)c(=O)n3C)n2C(C)C)sc(C)c1C`, the Potency was “inactive”.
For `CCOC(=O)c1ccc(NC(=O)CS(=O)(=O)c2cn(CC)c3ccccc23)cc1`, the Potency was “inactive”.
With `COc1ccc(C(=O)Nc2nncs2)c(OC)c1` the Potency was 3.98 µM [single pt active] (active).
With `COc1ccc(C2CC(c3ccc(Cl)cc3Cl)Nc3nc(N)nn32)cc1OC` (stereo unspecified) the Potency was “inactive”.
`CCCNS(=O)(=O)c1ccc(CCC(=O)NCc2cccnc2)cc1` was tested, and the Potency was “inactive”.
In the case of `CCN1CCCC1CNC(=O)c1cc2c(=O)n(C)c3ccccc3c2n1C` (stereo unspecified), the Potency is reported as 3.98 µM [single pt active] (active).
In the case of `Cc1ccc(C(=O)NCC(=O)O)cc1S(=O)(=O)N1CCCCC1`, the Potency is reported as “inactive”.
With `CCOC(=O)c1ccc(-n2c(C)nc3c(cnn3-c3ccccc3C)c2=O)cc1` the Potency was “inactive”.
For `CCOc1ccc(OCC)c(NC(=O)C2CCN(S(=O)(=O)c3c(C)noc3C)CC2)c1`, the Potency was “inactive”.
`CCOC(=O)N1CCC(Nc2c(NCCN3CCN(c4cccc(Cl)c4)CC3)c(=O)c2=O)CC1` was tested, and the Potency was 3.98 µM [single pt active] (active).
For `Cc1ccc(NC(=O)CS(=O)CC(=O)N(c2ccccc2)C(C)C(=O)NC2CCCC2)cc1` (stereo unspecified), the Potency was “inactive”.
With `Nc1c(C(=O)NCc2ccccc2)nnn1Cc1cccc(Cl)c1` the Potency was “inactive”.
For `N#C/C(=C1\CCCN1)c1nc(-c2ccccc2)cs1`, the Potency was “inactive”.
In the case of `N#CC1=C(N)Oc2n[nH]c(CSc3ccccc3)c2C12C(=O)Nc1ccccc12` (stereo unspecified), the Potency is reported as “inactive”.
`N#CC(=C1SC=CS1)c1nc(-c2ccccc2)cs1` was tested, and the Potency was 15.8 µM [single pt active] (active).
In the case of `CCOc1ccccc1N=C1NC(=O)CS1`, the Potency is reported as “inactive”.
For `CC(C)(O)[C@H]1[C@H]2OC(=O)[C@@H]1[C@]1(O)C[C@H]3O[C@]34C(=O)O[C@H]2[C@]14C`, the Potency was “inactive”.
In the case of `Cc1c2cn[nH]c(=O)c2c(C)n1Cc1ccc(F)cc1`, the Potency is reported as “inactive”.
Molecule `Oc1ccc2ccccc2c1C=NCc1c(O)ccc2ccccc12` has an activity change, negative = inhibition of -20.6% [at 5.75 µM].
In the case of `COc1ccc(CCNC(=O)C2CCCN(Cc3nc(-c4cccc(Cl)c4)oc3C)C2)cc1OC` (stereo unspecified), the Potency is reported as “inactive”.
`Cc1ccccc1S(=O)(=O)Cc1ccc(C(=O)NCCN2CCCCC2C)o1` (stereo unspecified) was tested, and the Potency was “inactive”.
With `Fc1ccc2nc(Nc3nc4c(s3)CCCC4)sc2c1` the Potency was “inactive”.
With `COc1ccccc1NC(=O)C1=C(C)Nc2ncnn2C1c1ccc(C)o1` (stereo unspecified) the Potency was “inactive”.
For `O=C(Cn1c(=S)nc2ccccn21)N1CCc2ccccc2C1`, the Potency was “inactive”.
With `Cn1c(C(=O)NCCN2CCc3ccccc3C2)cc2c(=O)[nH]c3ccccc3c21` the Potency was “inactive”.
In the case of `Cn1c(=O)[nH]c(=O)c2c1nc(CN(Cc1ccccc1)Cc1ccccc1)n2CCN1CCOCC1`, the Potency is reported as “inactive”.
With `O=C(NCc1ccc2c(c1)OCO2)c1cc2c(s1)CS(=O)(=O)C2` the Potency was 12.6 µM [single pt active] (active).
With `O=C(C1CCN(S(=O)(=O)c2cnc[nH]2)CC1)N1CCN(Cc2ccc3c(c2)OCO3)CC1` the Potency was “inactive”.
`Cn1c(C(=O)NCCCN2CCN(c3cccc(Cl)c3)CC2)cc2c(=O)n(C)c3ccccc3c21` was tested, and the Potency was 3.98 µM [single pt active] (active).
